“And” between values parts separate entries of the source, which are not always exact repeats. Identical values can stand only once.

This assay concerns H9c2. The assay is described as follows: protection of cardiomyocytes from stress damage, SAR follow-up, cell-based, panel, H9c2 and HL-1, ATP luminescence, set 2 (AID 651871).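 Also: cells exposed to stressor for 2 h before ATP readout; reference of the scale not given here.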 The conditions noted are these: H9c2/HL-1 cardiomyocytes, H2O2 oxidative stress; with H2O2, run 3, at 79 µM (top of the series).
`CCOC(=O)c1cccc(NC(=O)CNC(=O)c2cc(-c3cc(OC)c(OC)c(OC)c3)nc3ccccc23)c1`: the activity (protection/inhibition) came to 99%.
With `COc1cc(-c2cc(C(=O)Nc3cccc(C(=O)NCc4ccccc4)c3)c3ccccc3n2)cc(OC)c1OC` the figure was 95.7%; with `COc1ccc2nc(-c3cc(OC)c(OC)c(OC)c3)cc(C(=O)NCC(=O)Nc3ccc(C(C)=O)cc3)c2c1`, 91.8% and 76.1%; with `COc1ccc2c(c1OC)C(=O)N1c3ccccc3C(=O)N(Cc3cccc(Cl)c3Cl)C21` (centres undefined), 77.5% and 104% and 43.3%.

(Values after PubChem BioAssay AID651871 (Sanford-Burnham Center for Chemical Genomics, 2012).)
